Measured values reported in PubChem BioAssay AID1159580 (chemical genetic matrix, 2015).
Where “and” joins values, the source holds several entries; their conditions need not be identical. Identical values can stand only once. Hit rate of the full screen: of about 5,500 compounds, about 2,000 (36%) were called active. Inconclusive results (about 18%) are left out. Cut-off read from the data, not from the text of the source: active = normalized growth mostly below about 0.91 (no sharp cut-off); inconclusive = no clear call, values can overlap the other calls; inactive = mostly above about 0.92. The list shows a part of the results.

Test: chemical genetic growth profiling, strain panel (AID 1159580);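 note: tested at 20 µM; growth read once vehicle control cultures reached saturation at 30 °C; 1 = growth at the plate median or of vehicle wells; lower values mean less growth of the strain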
Settings: S. cerevisiae deletion strains, growth OD

Measured: normalized growth

CC(=O)Oc1ccc2c(c1C(C)C)CCC1C(C)(C)CCC[C@]21C (stereo not given in full)
inactive: locus YAL013W, strain DEP1, stronger effect = lower value 1.02 | locus YAL021C, strain ccr4, stronger effect = lower value 0.996 | locus YAL026C, strain drs2, stronger effect = lower value 1.03 | locus YAL030W, strain snc1, stronger effect = lower value 1.01 | locus YBL061C, strain skt5, stronger effect = lower value 1.03 | locus YBR009C, strain hhf1, stronger effect = lower value 1.02 | locus YBR021W, strain FUR4, stronger effect = lower value 1.01 | locus YBR023C, strain chs3, stronger effect = lower value 1.03 | locus YBR171W, strain sec66, stronger effect = lower value 1.03 | locus YBR229C, strain ROT2, stronger effect = lower value 1.02 | locus YBR231C, strain swc5, stronger effect = lower value 1.03 | locus YBR279W, strain paf1, stronger effect = lower value 1.02 | locus YCL011C, strain gbp2, stronger effect = lower value 1.02 | locus YCL016C, strain dcc1, stronger effect = lower value 1.02 | locus YCL029C, strain bik1, stronger effect = lower value 0.997 | locus YCL061C, strain MRC1, stronger effect = lower value 1.01 | locus YCL069W, strain vba3, stronger effect = lower value 1.01 | locus YCR088W, strain abp1, stronger effect = lower value 1.02 | locus YDL005C, strain med2, stronger effect = lower value 1.02 | locus YDL035C, strain GPR1, stronger effect = lower value 1.03 | locus YDL040C, strain nat1, stronger effect = lower value 1 | locus YDL074C, strain BRE1, stronger effect = lower value 1.05 | locus YDL101C, strain DUN1, stronger effect = lower value 1.03 | locus YDL134C, strain PPH21, stronger effect = lower value 1.02 | locus YDL185W, strain tfp1, stronger effect = lower value 1 | locus YDL192W, strain arf1, stronger effect = lower value 1.01 | locus YDR001C, strain nth1, stronger effect = lower value 1.02 | locus YDR069C, strain doa4, stronger effect = lower value 1.02 | locus YDR101C, strain arx1, stronger effect = lower value 0.995 | locus YDR137W, strain rgp1, stronger effect = lower value 1.01 | locus YDR150W, strain NUM1, stronger effect = lower value 0.995 | locus YDR159W, strain sac3, stronger effect = lower value 1.06 | locus YDR162C, strain NBP2, stronger effect = lower value 1.02 | locus YDR195W, strain ref2 1.01 | locus YDR297W, strain sur2, stronger effect = lower value 1.01 | locus YDR318W, strain mcm21, stronger effect = lower value 0.996 | locus YDR334W, strain swr1, stronger effect = lower value 1.02 | locus YDR335W, strain msn5, stronger effect = lower value 1.02 | locus YDR388W, stronger effect = lower value 0.994 | locus YDR392W, strain spt3, stronger effect = lower value 0.997 | locus YDR502C, strain sam2, stronger effect = lower value 1.01 | locus YEL003W, strain gim4, stronger effect = lower value 1.02 | locus YEL037C, strain rad23, stronger effect = lower value 1.01 | locus YEL061C, strain CIN8 (second series), stronger effect = lower value 1.02 | locus YEL061C, strain CIN8, stronger effect = lower value 1.01 | locus YER015W, strain faa2, stronger effect = lower value 1.02 | locus YER016W, strain bim1, stronger effect = lower value 1.02 | locus YER110C, stronger effect = lower value 0.998 | locus YER111C, strain swi4, stronger effect = lower value 1.01 | locus YER155C, strain BEM2 (second series), stronger effect = lower value 1.04 | locus YER155C, strain BEM2, stronger effect = lower value 1.01 | locus YER167W, strain BCK2, stronger effect = lower value 1.01 | locus YFR010W, strain ubp6, stronger effect = lower value 1.04 | locus YGL078C, strain dbp3, stronger effect = lower value 1.01 | locus YGL086W, strain mad1, stronger effect = lower value 0.99 | locus YGL167C, strain pmr1, stronger effect = lower value 1.02 | locus YGL173C, strain kem1, stronger effect = lower value 1.02 | locus YGL227W, strain vid30, stronger effect = lower value 1.02 | locus YGL240W, strain doc1, stronger effect = lower value 1.02 | locus YGL248W, strain PDE1, stronger effect = lower value 1.02 | locus YGL253W, strain hxk2, stronger effect = lower value 1.03 | locus YGR135W, strain pre9, stronger effect = lower value 0.99 | locus YGR252W, strain gcn5, stronger effect = lower value 1.02 | locus YHR013C, strain ard1, stronger effect = lower value 1.04 | locus YHR027C, strain rpn1, stronger effect = lower value 1.02 | locus YHR030C, strain SLT2, stronger effect = lower value 0.969 | locus YHR079C, strain IRE1 (second series), stronger effect = lower value 0.985 | locus YHR079C, strain IRE1, stronger effect = lower value 0.973 | locus YHR094C, strain hxt1, stronger effect = lower value 1 | locus YHR129C, strain ARP1, stronger effect = lower value 1.01 | locus YHR142W, strain chs7, stronger effect = lower value 1.05 | locus YHR200W, strain rpn10, stronger effect = lower value 1 | locus YIL066C, strain RNR3, stronger effect = lower value 1.03 | locus YIL073C, strain SPO22, stronger effect = lower value 1.04 | locus YIL125W, strain kgd1, stronger effect = lower value 1 | locus YIR030C, strain dcg1, stronger effect = lower value 1 | locus YJL092W, strain hpr5, stronger effect = lower value 1.02 | locus YJL095W, strain BCK1 (second series), stronger effect = lower value 1.04 | locus YJL095W, strain BCK1, stronger effect = lower value 1.04 and 0.976 | locus YJL115W, strain asf1, stronger effect = lower value 1.04 | locus YJL129C, strain trk1, stronger effect = lower value 0.995 | locus YJL134W, strain LCB3, stronger effect = lower value 1.01 | locus YJL154C, strain vps35, stronger effect = lower value 1.01 | locus YJL164C, strain tpk1, stronger effect = lower value 1 | locus YJL166W, strain qcr8, stronger effect = lower value 1.03 | locus YJL168C, strain set2, stronger effect = lower value 0.996 | locus YJL187C, strain SWE1 (second series), stronger effect = lower value 1.02 | locus YJL187C, strain SWE1, stronger effect = lower value 1.01 | locus YJR043C, strain POL32, stronger effect = lower value 1.03 | locus YJR066W, strain TOR1, stronger effect = lower value 0.918 | locus YKL009W, strain mrt4, stronger effect = lower value 1.01 | locus YKL068W, stronger effect = lower value 0.997 | locus YKL085W, strain MDH1 (second series), stronger effect = lower value 1.01 | locus YKL085W, strain MDH1, stronger effect = lower value 1.01 | locus YKL160W, strain elf1, stronger effect = lower value 1.01 | locus YKR001C, strain vps1, stronger effect = lower value 1.01 | locus YKR026C, strain gcn3, stronger effect = lower value 1.03 | locus YKR091W, strain srl3, stronger effect = lower value 1.01 | locus YLL001W, strain dnm1, stronger effect = lower value 1 | locus YLL026W, stronger effect = lower value 1.02 | locus YLL041C, strain sdh2, stronger effect = lower value 1.02 | locus YLR027C, strain aat2, stronger effect = lower value 1.02 | locus YLR039C, strain RIC1, stronger effect = lower value 1.02 | locus YLR058C, strain SHM2, stronger effect = lower value 1.02 | locus YLR102C, strain apc9, stronger effect = lower value 0.999 | locus YLR113W, strain HOG1, stronger effect = lower value 1 | locus YLR221C, strain rsa3, stronger effect = lower value 1.02 | locus YLR258W, strain gsy2, stronger effect = lower value 1.01 | locus YLR262C, strain YPT6 (second series), stronger effect = lower value 1.01 | locus YLR262C, strain YPT6, stronger effect = lower value 1.06 | locus YLR268W, strain sec22, stronger effect = lower value 1 | locus YLR320W, strain mms22, stronger effect = lower value 1.04 | locus YLR330W, strain CHS5, stronger effect = lower value 1.01 | locus YLR342W, strain FKS1 (second series), stronger effect = lower value 1.01 | locus YLR342W, strain FKS1, stronger effect = lower value 1.02 | locus YLR357W, strain rsc2, stronger effect = lower value 1.04 | locus YLR370C, strain arc18, stronger effect = lower value 1.02 | locus YLR371W, strain rom2, stronger effect = lower value 0.99 | locus YLR384C, strain iki3, stronger effect = lower value 1.03 | locus YLR418C, strain cdc73, stronger effect = lower value 1 | locus YML016C, strain PPZ1, stronger effect = lower value 1.02 | locus YML032C, strain rad52, stronger effect = lower value 1.01 | locus YML120C, strain ndi1, stronger effect = lower value 1.01 | locus YML124C, strain tub3, stronger effect = lower value 1 | locus YMR058W, strain fet3, stronger effect = lower value 1.03 | locus YMR078C, strain ctf18, stronger effect = lower value 1 | locus YMR125W, strain sto1, stronger effect = lower value 1.03 | locus YMR129W, stronger effect = lower value 1.03 | locus YMR205C, strain PFK2, stronger effect = lower value 0.995 | locus YMR223W, strain ubp8, stronger effect = lower value 1.01 | locus YMR231W, strain pep5, stronger effect = lower value 1.01 | locus YMR263W, strain SAP30, stronger effect = lower value 1.02 | locus YMR307W, strain GAS1, stronger effect = lower value 1.02 | locus YNL067W, strain RPL9B, stronger effect = lower value 1.01 | locus YNL071W, strain lat1, stronger effect = lower value 1.01 | locus YNL128W, strain TEP1, stronger effect = lower value 1.02 | locus YNL153C, strain GIM3, stronger effect = lower value 1.02 | locus YNL183C, strain NPR1, stronger effect = lower value 0.928 | locus YNL209W, strain ssb2, stronger effect = lower value 1.02 | locus YNL233W, strain BNI4, stronger effect = lower value 1.02 | locus YNL248C, strain rpa49, stronger effect = lower value 1.02 | locus YNL250W, strain rad50, stronger effect = lower value 0.992 | locus YNL271C, strain bni1, stronger effect = lower value 0.996 | locus YNL298W, strain CLA4, stronger effect = lower value 1.01 | locus YNL307C, strain MCK1, stronger effect = lower value 1 | locus YNL322C, strain KRE1 (second series), stronger effect = lower value 1.01 | locus YNR049C, strain mso1, stronger effect = lower value 1.04 | locus YNR052C, strain pop2, stronger effect = lower value 0.995 | locus YOL012C, strain htz1 1.05 | locus YOL147C, strain pex11, stronger effect = lower value 0.999 | locus YOR001W, strain rrp6, stronger effect = lower value 1.02 | locus YOR061W, strain CKA2, stronger effect = lower value 1.02 | locus YOR069W, strain VPS5, stronger effect = lower value 1.01 | locus YOR070C, strain gyp1, stronger effect = lower value 1.02 | locus YOR080W, strain dia2, stronger effect = lower value 1.02 | locus YOR083W, strain WHI5, stronger effect = lower value 1.01 | locus YOR106W, strain vam3, stronger effect = lower value 1.02 | locus YOR136W, strain idh2, stronger effect = lower value 0.99 | locus YOR144C, strain elg1, stronger effect = lower value 0.996 | locus YOR184W, strain ser1, stronger effect = lower value 0.996 | locus YOR231W, strain MKK1, stronger effect = lower value 0.97 | locus YOR265W, strain rbl2, stronger effect = lower value 1.04 | locus YOR270C, strain vph1, stronger effect = lower value 1.01 | locus YOR290C, strain snf2, stronger effect = lower value 1 | locus YOR316C, strain cot1, stronger effect = lower value 0.998 | locus YPL051W, strain arl3, stronger effect = lower value 1.02 | locus YPL078C, strain atp4, stronger effect = lower value 1 | locus YPL106C, strain sse1, stronger effect = lower value 1.02 | locus YPL240C, strain hsp82, stronger effect = lower value 1.02 | locus YPL256C, strain CLN2, stronger effect = lower value 0.966 | locus YPR119W, strain clb2, stronger effect = lower value 0.992 | locus YPR141C, strain kar3, stronger effect = lower value 1 | locus YPR163C, strain tif3, stronger effect = lower value 0.996 | locus YPR167C, strain met16, stronger effect = lower value 0.995 | strain wtn01, stronger effect = lower value 1
